Where “and” joins values, the source holds several entries; their conditions need not be identical. Identical values can stand only once. About 83,000 compounds went through this panel and 20% of them were active in at least one assay; those are over-represented in the sample as a whole.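 Cell lines were cultured in 96-well plates, exposed to a single compound concentration, and assessed for percent growth 48 hours later.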 Calls of active or inactive are those of the source. The calls were made as follows: active = growth percent below 10; inactive = the rest.
Test system: M14 melanoma
Assay: NCI-60 one-dose screen, 48 h (100 = growth as untreated, 0 = no growth, -100 = all killed)
Conditions: 10 µM unless noted

Row | Structure (SMILES) | growth
1 | Cc1ccc2c(n1)C(=O)C(Cl)=C(Nc1ccc(C#N)cc1)C2=O | 86.2% (inactive)
2 | CC(C)(O)c1cncc(-c2ccc3ncc(C#N)c(N4CCc5cc(F)c(Cl)cc54)c3c2)c1 | 10.3% (inactive)
3 | O=c1c2ccccc2cc2n1CCN=C2c1ccccc1 | 103% (inactive)
4 | O=C(CN1CCN(c2cc(=O)[nH]c3ccc(F)cc23)CC1)N(c1ccccc1)c1ccccc1 | 105% (inactive)
5 | CCc1cc(OC(=O)N2CCC(N3CCCCC3)CC2)ccc1Nc1cc(-c2ccc(-n3cccn3)cc2)[nH]n1 | -85.5% (active)
6 | CCCC/C(=C\c1ccc(O)c(O)c1)C(=O)NC(Cc1ccccc1)C(=O)C(=O)NCCc1ccc(OC)cc1 (stereo not drawn) | 95% (inactive)
7 | CN(C)c1ccc(-c2cc(-c3c[nH]c4ccccc34)nc(N)c2C#N)cc1 | -27.1% (active)
8 | COc1cc(C(=O)c2cc(C(C)=O)c3ccc(C)cn23)cc(OC)c1OC | 16.1% (inactive)
9 | CCOC(=O)c1ccccc1NC1=C(Cl)C(=O)c2nc(C)ccc2C1=O | 109% (inactive)
10 | CN(C)S(=O)(=O)c1ccc(-c2nc(C(Cl)Cl)nc3cc(-c4ccccc4)nn23)cc1 | 74% (inactive)
11 | CN1CCN(c2ccc(Nc3nc(NCCCNS(=O)(=O)c4ccc(Cl)cc4)c4sccc4n3)cc2)CC1 | -60.4% (active)
12 | O=C1[C@@H]2Cc3c([nH]c4ccccc34)[C@H](c3ccc(Cl)cc3)N2C(=O)CN1C1CCN(Cc2ccccc2)CC1 | 27.9% (inactive)
13 | CN1CCN(CCNc2nc(-c3cccc(NS(=O)(=O)c4cccc5c(N(C)C)cccc45)c3)cs2)CC1 | 62.9% (inactive)
14 | C#C[C@]1(O)CC[C@H]2[C@@H]3CC=C4c5sc(Nc6ncccc6C)nc5CC[C@]4(C)[C@H]3CC[C@@]21C | -55.9% (active)
15 | CC(=O)N(O)CCCCCNC(=O)CCC(=O)N(O)CCCCCNC(=O)CCC(=O)N(O)CCCCCN(CCCCCCCCCC[P+](c1ccccc1)(c1ccccc1)c1ccccc1)CCCCCCCCCC[P+](c1ccccc1)(c1ccccc1)c1ccccc1 | 11% (inactive)
16 | O=C1Nc2ccccc2/C1=N\c1nnc(-c2ccccc2)o1 | 95.9% (inactive)
17 | CCCCCCCCCC(=O)NC(C)(C)C(=O)N1CCC[C@H]1C(=O)N[C@@H](CC(C)C)C(=O)N[C@@](C)(CC)C(=O)N[C@@H](CCC(N)=O)C(=O)N[C@H](CCC(N)=O)C(=O)NC(C)(C)C(=O)NC(C)(C)C(=O)N[C@@H](CCC(N)=O)C(=O)N[C@H](CC(C)C)C(=O)N[C@H](CO)CC(C)C | -77.5% (active) and -65.7% (active)

Row | Structure (SMILES) | growth
18 | Fc1cccc(Cl)c1/C=N/Nc1nc(N/N=C/c2c(F)cccc2Cl)nc(N2CCCCC2)n1 | 11.9% (inactive)
19 | Cc1ccc(/C(N)=N/C(N)=N/c2nc3ccccc3s2)cc1 | 107% (inactive)
20 | CCc1cc2c(cc1Cl)nc1c(=O)[nH]c(=O)nc-1n2CCOCC(C)(C)C | 61.8% (inactive)
21 | Cc1csc(/N=C(N)/N=C(\N)c2cccc(Br)c2)n1 | 86.6% (inactive)
22 | Brc1cccc(-c2cc(-c3cnc4c(c3)OCCO4)n[nH]2)c1 | 27.1% (inactive)
23 | CN(C)CC(=O)Nc1nc(-c2cccc(NS(=O)(=O)c3cccc4c(N(C)C)cccc34)c2)cs1 | 100% (inactive)
24 | O=C(/C=C/c1cc(Cl)ccc1Cl)Nc1ncc(Cc2ccc(Cl)cc2)s1 | 5.98% (active)
25 | Nc1ncc(-c2ccc3ncnc(NCc4ccccc4)c3c2)cn1 | 65.6% (inactive)
26 | Cc1ccc(-c2cc3nc(C(Cl)Cl)nc(-c4ccc(S(=O)(=O)N(C)C)cc4)n3n2)cc1 | 93.1% (inactive)
27 | CCN(CC)CCOc1ccc(C(=C(c2ccccc2)C2CCCC2)c2ccc(OCCN(CC)CC)cc2)cc1 | 30.8% (inactive)
28 | COC(=O)c1cccc(NC2=C(Cl)C(=O)c3nc(C)ccc3C2=O)c1 | 98.3% (inactive)
29 | COc1cc(/C=N\NC(=O)c2ccc3nc(-c4ccc(Br)cc4)[nH]c3c2)cc(OC)c1OC | 38.3% (inactive)
30 | NC1=NC2(CCCC2)N(c2ccc(S(=O)(=O)Nc3nccs3)cc2)C(N)=N1 | 108% (inactive)
31 | N#C/C(=N\Nc1ccc(F)cc1)C(=O)Nc1cc(-c2ccccc2)nn1-c1ccccc1 | 18.3% (inactive)
32 | Cc1ccc(S(=O)(=O)c2nc(-c3ccc(F)cc3)oc2S(C)(=O)=O)cc1 | 64% (inactive)
33 | CC(O)c1cccc(/C(N)=N/C(N)=N/c2nc3ccccc3s2)c1 (stereo not drawn) | 94.4% (inactive)

Source: PubChem BioAssay (NCI)
